Unmarked numbers belong to inactive results. For some of these results: Results with a measured potency or affinity are listed apart. Active and inactive are the calls of the source. Unless noted, no rule for the calls is given here.
Key:
[1] = antimalarial activity against Dd2 strain (AID 2302;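 active = growth inhibition above 50% at the single 2 µM test dose, taken to imply half-maximal potency below 2 µM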;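 also: 0% = DMSO untreated growth and 100% = chloroquine plus artemisinin killed control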); conditions: P. falciparum Dd2 in RBCs, LDH growth readout, 72 h; at 2 µM; hits give high values
[2] = HepG2 cytotoxicity, primary screen, cytotoxicity control for P. falciparum antimalarial project, cell-based, ATP luminescence (AID 2303;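 active = inhibition above 50%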;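 also: 0% = DMSO wells and 100% = digitonin-killed cells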); conditions: HepG2 viability, 24-48 h, at 10 µM, hits give high values
[3] = biological target: L-lactate dehydrogenase (Plasmodium falciparum (isolate CDC / Honduras)) (UniProt Q27743); assay: PfLDH activity inhibition – cell lysate, 3D7 strain, counter-screen for P. falciparum growth inhibition project (AID 2304);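 also: 0% = vehicle and 100% = reference inhibitor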; conditions: P. falciparum 3D7 crude extract, LDH APAD/NBT absorbance; at 2 µM; hits give high values
Chain of L-lactate dehydrogenase (Plasmodium falciparum (isolate CDC / Honduras)) (Q27743 whole entry, looked up): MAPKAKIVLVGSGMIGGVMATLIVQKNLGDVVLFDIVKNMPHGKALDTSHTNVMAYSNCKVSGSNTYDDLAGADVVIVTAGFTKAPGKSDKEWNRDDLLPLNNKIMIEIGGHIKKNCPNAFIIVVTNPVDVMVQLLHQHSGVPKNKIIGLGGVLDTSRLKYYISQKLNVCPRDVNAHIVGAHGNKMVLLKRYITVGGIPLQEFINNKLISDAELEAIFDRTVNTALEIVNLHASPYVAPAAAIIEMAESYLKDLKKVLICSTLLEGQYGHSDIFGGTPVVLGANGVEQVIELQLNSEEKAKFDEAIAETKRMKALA

[4] = inhibition of 3D7 malaria parasite growth – strain 3D7 (AID 2306);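 also: 0% = DMSO wells and 100% = chloroquine plus artemisinin control wells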; conditions: P. falciparum 3D7 erythrocytic growth, LDH absorbance, 72 h; at 2 µM; hits give high values
[5] = biological target: Calcium-dependent protein kinase 1 (Plasmodium falciparum (isolate 3D7)) (UniProt P62344); assay: PfCDPK1 kinase inhibitors, biochemical, TCAMS library (AID 1159585; cut-off not given, nearly all actives have IC50 up to about 0.98 µM;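 also: inhibitors leave more ATP so luminescence rises with inhibition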); conditions: recombinant PfCDPK1, Kinase-Glo ATP depletion luminescence
Chain of Calcium-dependent protein kinase 1 (Plasmodium falciparum (isolate 3D7)) (P62344 whole entry, looked up): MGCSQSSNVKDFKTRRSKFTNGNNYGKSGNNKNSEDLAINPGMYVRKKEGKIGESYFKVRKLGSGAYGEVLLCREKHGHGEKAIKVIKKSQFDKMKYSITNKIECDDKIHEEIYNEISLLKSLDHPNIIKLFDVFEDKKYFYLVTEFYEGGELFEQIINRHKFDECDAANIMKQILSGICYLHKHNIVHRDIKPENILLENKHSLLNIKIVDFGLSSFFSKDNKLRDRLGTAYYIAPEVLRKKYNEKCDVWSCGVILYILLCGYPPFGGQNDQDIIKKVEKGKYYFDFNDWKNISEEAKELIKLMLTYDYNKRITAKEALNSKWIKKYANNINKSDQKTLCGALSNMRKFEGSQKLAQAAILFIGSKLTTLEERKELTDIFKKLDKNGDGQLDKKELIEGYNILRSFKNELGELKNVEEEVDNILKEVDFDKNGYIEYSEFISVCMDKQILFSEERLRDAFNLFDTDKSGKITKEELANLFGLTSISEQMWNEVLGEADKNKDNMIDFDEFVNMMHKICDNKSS

[6] = biological target: Plasmodium falciparum protein kinase 6 (PK6, PF3D7_1337100) (UniProt Q8IDW1); assay: PfPK6 kinase inhibitors, biochemical, TCAMS library (AID 1159586); conditions: recombinant PfPK6, Kinase-Glo ATP depletion luminescence
Chain of Plasmodium falciparum protein kinase 6 (PK6, PF3D7_1337100) (Q8IDW1 1-305): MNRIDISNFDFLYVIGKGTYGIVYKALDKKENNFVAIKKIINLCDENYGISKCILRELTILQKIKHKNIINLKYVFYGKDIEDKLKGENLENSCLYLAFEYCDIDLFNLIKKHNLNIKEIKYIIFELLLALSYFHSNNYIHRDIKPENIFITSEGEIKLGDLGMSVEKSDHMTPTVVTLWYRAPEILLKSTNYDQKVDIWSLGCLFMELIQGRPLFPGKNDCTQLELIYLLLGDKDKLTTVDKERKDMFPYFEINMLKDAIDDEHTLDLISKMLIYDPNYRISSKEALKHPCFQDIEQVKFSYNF

[7] = biological target: Protein kinase 7 (PK7), Plasmodium falciparum 3D7 (PF3D7_0213400) (UniProt Q7YTF7); assay: inhibition of Plasmodium PK7 catalytic activity – biochemical, TCAMS antimalarial set, Kinase-Glo luminescence (AID 1159587); conditions: recombinant PfPK7, Kinase-Glo ATP depletion luminescence
Chain of Protein kinase 7 (PK7), Plasmodium falciparum 3D7 (PF3D7_0213400) (Q7YTF7 1-343): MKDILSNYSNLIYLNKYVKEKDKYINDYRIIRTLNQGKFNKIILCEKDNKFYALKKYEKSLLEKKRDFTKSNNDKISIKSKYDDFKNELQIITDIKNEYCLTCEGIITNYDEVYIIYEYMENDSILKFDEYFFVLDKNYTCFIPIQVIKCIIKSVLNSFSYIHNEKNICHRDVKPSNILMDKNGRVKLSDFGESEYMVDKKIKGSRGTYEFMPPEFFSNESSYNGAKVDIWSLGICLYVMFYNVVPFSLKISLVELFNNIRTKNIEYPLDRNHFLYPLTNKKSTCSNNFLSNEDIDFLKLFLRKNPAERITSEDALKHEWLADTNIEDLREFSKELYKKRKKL

[8] = biological target: Calcium-dependent protein kinase 4 (Plasmodium falciparum (isolate 3D7)) (UniProt Q8IBS5); assay: PfCDPK4 kinase inhibitors, biochemical, TCAMS library (AID 1159588; cut-off not given, nearly all actives have IC50 up to about 0.91 µM); conditions: recombinant PfCDPK4, Kinase-Glo ATP depletion luminescence
Chain of Calcium-dependent protein kinase 4 (Plasmodium falciparum (isolate 3D7)) (Q8IBS5 whole entry, looked up): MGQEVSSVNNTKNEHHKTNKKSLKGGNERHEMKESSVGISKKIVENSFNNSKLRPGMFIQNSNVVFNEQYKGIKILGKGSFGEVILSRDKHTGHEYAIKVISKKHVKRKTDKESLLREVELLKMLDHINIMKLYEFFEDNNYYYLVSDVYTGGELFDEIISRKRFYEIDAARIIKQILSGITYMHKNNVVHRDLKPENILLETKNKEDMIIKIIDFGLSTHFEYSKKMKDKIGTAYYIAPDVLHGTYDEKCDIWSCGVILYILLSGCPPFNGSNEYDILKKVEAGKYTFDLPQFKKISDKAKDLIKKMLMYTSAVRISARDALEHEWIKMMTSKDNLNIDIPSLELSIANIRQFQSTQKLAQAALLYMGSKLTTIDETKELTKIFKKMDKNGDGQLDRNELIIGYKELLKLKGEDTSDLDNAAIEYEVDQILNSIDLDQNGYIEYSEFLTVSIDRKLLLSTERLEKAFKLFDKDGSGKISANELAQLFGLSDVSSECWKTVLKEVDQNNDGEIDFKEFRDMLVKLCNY

Row | SMILES | growth inhibition [1] | inhibition [2] [%] | inhibition [3] [%] | growth inhibition [4] | outcome [5] | outcome [6] | outcome [7] | outcome [8]
1 | COc1cc(Nc2ncnc3cc(OC)c(OC)cc23)cc([N+](=O)[O-])c1 | 6% | 8 | 8 | 97% (active) | inactive | inactive | inactive | inactive
2 | CC(C)Sc1nc2c(c(=O)n1Cc1ccco1)C1(CCCCC1)Cc1ccccc1-2 | 99% (active) | 10 | 0 | 100% (active) | inactive | inactive | inactive | inactive
3 | CCOc1ccc(C(C)NC(=O)c2cc(Cl)ccc2OC)cc1OCC (stereo not given) | 99% (active) | -1 | -2 | 101% (active) | inactive | inactive | inactive | inactive
4 | Nc1nccc2ccc(OC3CCCCC3)cc12 | 41% | 24 | -4 | 98% (active) | inactive | inactive | inactive | inactive
5 | O=C(/C=C/c1ccc(Cl)c(Cl)c1)NCCCCCN1CCCC(CNC(=O)c2sc3ccccc3c2Cl)C1 (stereo not given) | -3% | 42 | 4 | 98% (active) | inactive | inactive | inactive | inactive
6 | CCNc1cc(C(=O)N[C@@H](Cc2ccccc2)[C@H](O)CNC(CC)c2cccc(Cl)c2)cc(N2CCCCS2(=O)=O)c1 (stereo not given in full) | 98% (active) | 12 | -2 | 100% (active) | inactive | inactive | inactive | inactive
7 | O=C(Nc1cccc(CN2CCCN(Cc3ccc4c(c3)OCO4)CC2)c1)c1ccc2ccccc2c1 | 14% | 7 | -2 | 86% (active) | inactive | inactive | inactive | inactive
8 | CCN(CC)c1nc(N)c2c(N)nc3c(c2c1C#N)C(=O)CN3Cc1ccccc1 | 96% (active) | 26 | -3 | 96% (active) | inactive | inactive | inactive | inactive
9 | COc1cccc(C(=O)[C@H]2C[C@@H]2CN(C)CC(O)c2cc(C)c(OC)cc2C)c1 (stereo not given in full) | 73% (active) | 8 | 2 | 88% (active) | inactive | inactive | inactive | inactive
10 | CC(=O)Nc1ccc(C(=O)Nc2cccc(-c3ccc(-c4nc5ccc(F)cc5[nH]4)s3)c2)cn1 | 97% (active) | 33 | 3 | 101% (active) | inactive | inactive | inactive | inactive
11 | CC(NC(=O)c1ccc(O)c(-c2ccc(Cl)c(Cl)c2)c1)C(=O)NC1CCCCC1 (stereo not given) | 82% (active) | -5 | -2 | 96% (active) | inactive | inactive | inactive | inactive
12 | CCc1cc(-c2onc(C(F)(F)F)c2-c2ccccc2)c(O)cc1OC | 73% (active) | 16 | -2 | 98% (active) | inactive | inactive | inactive | inactive
13 | COc1ccc2nc(C)cc(N/N=C/C=C/c3ccccc3)c2c1 | 100% (active) | 27 | 0 | 100% (active) | inactive | inactive | inactive | inactive
14 | CCc1c(C)c(C#N)c2nc3ccccc3n2c1NCc1ccco1 | 90% (active) | -3 | 6 | 99% (active) | inactive | inactive | inactive | inactive
15 | COc1cccc(C2CCN(CCCCNC(=O)c3ccc(NC(=O)c4ccc(Cl)cc4)cc3)CC2)c1 | 40% | 18 | -5 | 99% (active) | inactive | inactive | inactive | inactive
16 | CCC[C@@H]([C@@H](CC1CCCCC1)C(=O)N[C@H](C(=O)Nc1nccs1)C(C)(C)SCCOCCOCC)N(O)C=O | 97% (active) | 40 | -5 | 100% (active) | inactive | inactive | inactive | inactive
17 | O=C(NC(=O)c1ccccc1)NC1CCN(c2ccnc3cc(Cl)ccc23)C1 (stereo not given) | 99% (active) | 32 | -2 | 101% (active) | inactive | inactive | inactive | inactive
18 | O=C(c1ccccc1[N+](=O)[O-])N(Cc1ccccc1)c1ccccn1 | -2% | 0 | -1 | 91% (active) | inactive | inactive | inactive | inactive
19 | CC(=O)N1N=C(c2ccc(F)cc2)Sc2c1nc(C1CCCCC1)n2C(C)=O | 9% | 4 | 4 | 92% (active) | inactive | inactive | inactive | inactive
20 | CCOc1cc(C)c(C2CCN(CCCCNC(=O)c3ccc(NC(=O)c4ccc(Cl)cc4)cc3)CC2)cc1C | 87% (active) | 10 | 1 | 100% (active) | inactive | inactive | inactive | inactive

Reference: PubChem BioAssay
